The panel holds about 79,000 compounds, 15% with a hit somewhere; the sample as a whole holds those more often. Activity calls are given as the source filed them. No stated cut-off is given here; in the data, active means growth inhibition above about 70%; inactive means the rest.
Assays:
[1] = NCI Yeast Anticancer Drug Screen. Data for the wt1 strain (AID 149);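 further: 0% = growth of vehicle-treated wt1 cultures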; conditions: S. cerevisiae wt1 strain (SPY 50644) growth inhibition, stronger effect = higher value
How it was run: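 Growth inhibition read against vehicle controls after compound exposure of the wt1 yeast strain.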

[2] = NCI Yeast Anticancer Drug Screen. Data for the rad50EPP+ strain (AID 151);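 further: 0% = growth of vehicle-treated control cultures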; conditions: S. cerevisiae rad50 mutant strain, stronger effect = higher value
How it was run: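 Yeast strain carrying rad50 alteration (rad50EPP+) exposed to compounds; growth inhibition measured relative to vehicle-treated controls.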

[3] = NCI Yeast Anticancer Drug Screen. Data for the mgt1 strain (AID 153); conditions: S. cerevisiae mgt1 mutant growth inhibition, stronger effect = higher value
How it was run: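 Yeast mgt1 strain (DNA repair/cell-cycle alteration panel) exposed to compounds; growth inhibition measured relative to vehicle-treated controls.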

[4] = NCI Yeast Anticancer Drug Screen. Data for the rad50 strain (AID 155);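 further: 0% = growth of vehicle-only cultures of the same strain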; conditions: S. cerevisiae rad50 strain growth inhibition, stronger effect = higher value
How it was run: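 Readout: growth inhibition relative to vehicle-treated cultures. Compound exposure was carried out in a genetically defined yeast strain deficient in DNA damage repair.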

[5] = NCI Yeast Anticancer Drug Screen. Data for the mec2-1 strain (AID 157); conditions: S. cerevisiae mec2-1 strain, stronger effect = higher value
How it was run: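 mec2-1 yeast strain, carrying an alteration in DNA damage repair or cell cycle control, was exposed to compounds; growth inhibition was measured relative to vehicle-treated controls.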

[6] = NCI Yeast Anticancer Drug Screen. Data for the rad14 strain (AID 159);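 further: 0% = growth of vehicle-treated control cultures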; conditions: S. cerevisiae rad14 strain growth inhibition, stronger effect = higher value
How it was run: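 Growth inhibition vs vehicle controls; genetically altered yeast strain (DNA damage repair defect) treated with test compounds.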

[7] = NCI Yeast Anticancer Drug Screen. Data for the sgs1 mgt1 strain (AID 161);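 further: 0% = growth of cultures given vehicle only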; conditions: S. cerevisiae sgs1 mgt1 strain, stronger effect = higher value
How it was run: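 Percent growth inhibition was derived by comparing compound-exposed mutant yeast with vehicle-exposed cultures. The strain carries alterations in DNA damage repair.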

[8] = NCI Yeast Anticancer Drug Screen. Data for the CLN2oe strain (AID 163);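 further: 0% = growth of vehicle-only control cultures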; conditions: S. cerevisiae CLN2oe strain, stronger effect = higher value
How it was run: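 Yeast cells carrying a defined cell-cycle control alteration were exposed to test compounds. Growth inhibition was scored against vehicle-treated control cultures.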

[9] = NCI Yeast Anticancer Drug Screen. Data for the cln2 rad14 strain (AID 165);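 further: 0% = growth equal to vehicle treated cultures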; conditions: S. cerevisiae cln2 rad14 strain, stronger effect = higher value
How it was run: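 Yeast carrying cln2 and rad14 alterations (cell cycle control and DNA damage repair) were exposed to compounds. Growth inhibition was measured against vehicle-treated controls.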

[10] = NCI Yeast Anticancer Drug Screen. Data for the bub3 strain (AID 167); conditions: S. cerevisiae bub3 mutant strain, stronger effect = higher value
How it was run: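 Readout: yeast growth inhibition, expressed relative to vehicle-only wells. The test organism is a mutant strain from a panel with lesions in DNA repair or checkpoint genes.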

[11] = NCI Yeast Anticancer Drug Screen. Data for the wt2 strain (AID 169);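 further: 0% = growth of vehicle-treated yeast cultures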; conditions: S. cerevisiae wt2 strain growth inhibition, stronger effect = higher value
How it was run: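 Yeast cells were exposed to test compounds, and growth inhibition was measured relative to vehicle-treated controls.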

[12] = NCI Yeast Anticancer Drug Screen. Data for the mlh1 strain (AID 171);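 further: 0% = growth of vehicle-treated control cultures of the same strain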; conditions: S. cerevisiae mlh1 strain growth inhibition, stronger effect = higher value
How it was run: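 Yeast carrying a defined genetic alteration in DNA damage repair or cell cycle control were exposed to test compounds. Growth inhibition was measured relative to vehicle-treated controls.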

[13] = NCI Yeast Anticancer Drug Screen. Data for the sgs1 strain (AID 173);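 further: 0% = growth of vehicle-only control cultures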; conditions: S. cerevisiae sgs1 mutant, stronger effect = higher value
How it was run: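 Yeast mutant strains carrying defined defects in DNA damage repair or cell cycle control were exposed to test compounds. Growth inhibition was scored against vehicle-treated controls.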

[14] = NCI Yeast Anticancer Drug Screen. Data for the mlh1 rad18 strain (AID 175); conditions: S. cerevisiae mlh1 rad18 strain growth inhibition, stronger effect = higher value
How it was run: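 Growth inhibition of the yeast strain was measured after compound exposure and expressed relative to vehicle-treated controls. The strain carries defined defects in DNA damage repair.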

[15] = NCI Yeast Anticancer Drug Screen. Data for the rad18 strain (AID 177); conditions: S. cerevisiae rad18 mutant growth inhibition, stronger effect = higher value
How it was run: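 Yeast carrying a defined DNA damage repair alteration were exposed to compounds. Growth inhibition was expressed relative to vehicle-treated controls.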

[16] = NCI Yeast Anticancer Drug Screen. Data for the rad52 strain (AID 147);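 further: 0% = growth of vehicle-treated control cultures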; conditions: S. cerevisiae rad52 mutant growth inhibition, stronger effect = higher value
How it was run: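 Yeast strain carrying a DNA damage repair alteration was exposed to test compounds. Growth inhibition was measured relative to vehicle-treated controls.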

[17] = at 5.0 µM (retest, dose inferred, filed as 0.5)
[18] = at 50.0 µM (retest, dose inferred, filed as 5.0)

Measured: growth inhibition

OCc1ccccc1Cc1ccccc1
active: [4]; at 50.0 µM 87.9% | [14]; at 50.0 µM 79.6%
inactive: [1]; at 1.2 µM 0% | [1]; at 3.7 µM -1% | [1]; at 11.0 µM 0% | [1]; at 33.0 µM -2% | [1]; at 100.0 µM -7% | [2]; at 1.2 µM 2% | [2]; at 3.7 µM 2% | [2]; at 11.0 µM 8% | [2]; at 33.0 µM 12% | [2]; at 100.0 µM 30% | [3]; at 1.2 µM -3% | [3]; at 3.7 µM -5% | [3]; at 11.0 µM -2% | [3]; at 33.0 µM 12% | [3]; at 100.0 µM -10% | [4]; at 1.2 µM -1% | [4]; at 3.7 µM 0% | [4]; [17] 7% | [4]; at 11.0 µM -1% | [4]; at 33.0 µM -3% | [4]; [18] 21% | [4]; at 100.0 µM -6% | [5]; at 1.2 µM -1% | [5]; at 3.7 µM 2% | [5]; [17] -2% | [5]; at 11.0 µM -4% | [5]; at 33.0 µM -6% | [5]; [18] -17% | [5]; at 50.0 µM 53.4% | [5]; at 100.0 µM -6% | [6]; at 1.2 µM -1% | [6]; at 3.7 µM -1% | [6]; at 11.0 µM 0% | [6]; at 33.0 µM -2% | [6]; at 100.0 µM -3% | [7]; [17] 0% | [7]; [18] 50% | [7]; at 50.0 µM 60.5% | [8]; at 1.2 µM -7% | [8]; at 3.7 µM 0% | [8]; at 11.0 µM -2% | [8]; at 33.0 µM -5% | [8]; at 100.0 µM -7% | [9]; [17] 5% | [9]; [18] -2% | [9]; at 50.0 µM 32.9% | [10]; at 1.2 µM 2% | [10]; at 3.7 µM -1% | [10]; [17] 12% | [10]; at 11.0 µM 5% | [10]; at 33.0 µM 1% | [10]; [18] 40% | [10]; at 50.0 µM 65.8% | [10]; at 100.0 µM -9% | [11]; at 1.2 µM 0% | [11]; at 3.7 µM 0% | [11]; at 11.0 µM 0% | [11]; at 33.0 µM -2% | [11]; at 100.0 µM -7% | [12]; at 1.2 µM -1% | [12]; at 3.7 µM -1% | [12]; at 11.0 µM 0% | [12]; at 33.0 µM -2% | [12]; at 100.0 µM -3% | [13]; at 1.2 µM 0% | [13]; at 3.7 µM 2% | [13]; at 11.0 µM 2% | [13]; at 33.0 µM 1% | [13]; at 100.0 µM -1% | [14]; [17] 3% | [14]; [18] 63% | [15]; at 1.2 µM -1% | [15]; at 3.7 µM 0% | [15]; at 11.0 µM -16% | [15]; at 33.0 µM -2% | [15]; at 100.0 µM -6%

COc1ccc(NC(=O)CC2SC(=Nc3ccccc3C)NC2=O)c([N+](=O)[O-])c1 (stereo not drawn)
inactive: [1]; at 1.2 µM -1% | [1]; at 3.7 µM -1% | [1]; at 11.0 µM 1% | [1]; at 33.0 µM 10% | [1]; at 100.0 µM 36% | [2]; at 1.2 µM -2% | [2]; at 3.7 µM -2% | [2]; at 11.0 µM 1% | [2]; at 33.0 µM 28% | [3]; at 1.2 µM -2% | [3]; at 3.7 µM 1% | [3]; at 11.0 µM 1% | [3]; at 33.0 µM 12% | [4]; at 1.2 µM 1% | [4]; at 3.7 µM -44% | [4]; [17] 0% | [4]; at 11.0 µM 26% | [4]; at 33.0 µM 18% | [4]; [18] 69% | [4]; at 50.0 µM 56.7% | [5]; at 1.2 µM 1% | [5]; at 3.7 µM 1% | [5]; [17] -17% | [5]; at 11.0 µM 4% | [5]; at 33.0 µM 15% | [5]; [18] 66% | [7]; [17] 2% | [8]; at 1.2 µM 0% | [8]; at 3.7 µM -4% | [8]; at 11.0 µM 0% | [8]; at 33.0 µM -6% | [8]; at 100.0 µM 16% | [9]; [17] -2% | [9]; [18] 22% | [9]; at 50.0 µM 32.2% | [11]; at 1.2 µM -1% | [11]; at 3.7 µM 7% | [11]; at 11.0 µM 1% | [11]; at 33.0 µM 11% | [12]; at 1.2 µM 0% | [12]; at 3.7 µM -1% | [12]; at 11.0 µM 0% | [12]; at 33.0 µM 11% | [13]; at 1.2 µM -2% | [13]; at 3.7 µM 1% | [13]; at 11.0 µM 9% | [13]; at 33.0 µM 37% | [14]; [17] -1% | [14]; [18] 53% | [15]; at 1.2 µM -1% | [15]; at 3.7 µM 4% | [15]; at 11.0 µM 6% | [15]; at 33.0 µM 41%
active: [2]; at 100.0 µM 80% | [3]; at 100.0 µM 99% | [4]; at 100.0 µM 98% | [5]; at 50.0 µM 72.2% | [5]; at 100.0 µM 97% | [7]; [18] 74% | [7]; at 50.0 µM 72.9% | [11]; at 100.0 µM 92% | [12]; at 100.0 µM 99% | [13]; at 100.0 µM 99% | [14]; at 50.0 µM 74% | [15]; at 100.0 µM 98%

N=C1N=Nc2nc(C3(c4nc5n(c4O)C(=N)N=N5)Cc4ccccc4C3=O)c(O)n21 (stereo not drawn)
inactive: [16]; at 1.2 µM -1% | [16]; at 3.7 µM 1% | [16]; at 11.0 µM 5% | [16]; at 33.0 µM 18% | [16]; at 100.0 µM 69% | [2]; at 1.2 µM -2% | [2]; at 3.7 µM 0% | [2]; at 11.0 µM -1% | [2]; at 33.0 µM -1% | [2]; at 100.0 µM 3% | [4]; at 1.2 µM -9% | [4]; at 3.7 µM 34% | [4]; [17] 4% | [4]; at 11.0 µM -3% | [4]; at 33.0 µM 66% | [4]; [18] 38% | [5]; at 1.2 µM 2% | [5]; at 3.7 µM 4% | [5]; [17] 4% | [5]; at 11.0 µM 12% | [5]; at 33.0 µM 30% | [5]; [18] 28% | [5]; at 50.0 µM 59.1% | [6]; at 1.2 µM 7% | [6]; at 3.7 µM 21% | [6]; at 11.0 µM 48%
active: [4]; at 50.0 µM 82.2% | [4]; at 100.0 µM 94% | [5]; at 100.0 µM 87% | [6]; at 33.0 µM 94%

— PubChem BioAssay (NCI)
